PLK1 PBD block: inhibitors of human PLK1 polo-box domain binding. P53350. Plk1 PBD binding of FITC phosphopeptide, fluorescence polarization. Potency, µM, for the others: max response, negative = inhibition, usual class: inhibitors. actives 2.8% (n = 360,000); note: potency is the fitted concentration of half-maximal effect; series mostly up to about 57 µM; % is set by controls: 0 for no effect and ±100 for the full control effect; nearly all actives have a fitted effect of over 65% in size
VDR inh: inhibitors of human vitamin D receptor. P11473. VDR-SRC2-3 peptide fluorescence polarization, 2 h. Potency, µM, for inactives: max response, negative = inhibition, usual class: inhibitors. actives 0.93% (n = 400,000). AID 504847; note: potency is the fitted concentration of half-maximal effect; % is set by controls: 0 for no effect and ±100 for the full control effect
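Two reagent solutions held at 4 deg C in the dark were dispensed, compounds pinned at 23 nl, and the mixture incubated 2 h at room temperature. Read-out: fluorescence polarization of VDR–SRC2-3 peptide binding.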
G9a block: blocks human histone lysine methyltransferase G9a | AID 504332 | actives 8.8% (n = 350,000) | G9a H3K9 monomethylation, AlphaScreen, 2 h | Q96KQ7 | Potency, µM (titrated, usually from 102 µM), inactives show at the top dose activity, negative = inhibition, actives largely listed as inhibitors; note: potency is the fitted concentration of half-maximal effect; % is set by controls: 0 for no effect and ±100 for the full control effect; nearly all actives have a fitted effect of over 75% in size
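G9a (20 nM) preincubated 15 min RT with compounds, then 500 nM biotinylated H3K9 peptide and 20 uM SAM added; 2 h RT reaction. Monomethyl-H3K9 product detected by AlphaScreen with anti-H3K9me1 antibody, streptavidin donor and anti-rabbit IgG acceptor beads.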
JMJD2A Tudor inh: inhibitors of human JMJD2A Tudor domain. O75164. AlphaScreen JMJD2A-Tudor / H3K4me3 peptide binding. Potency, µM (top dose mostly 114 µM), for inactives: top-dose activity change, negative = inhibition, usual class: inhibitors. actives 4.4% (n = 390,000). AID 504339; note: potency is the fitted concentration of half-maximal effect; % is set by controls: 0 for no effect and ±100 for the full control effect; nearly all actives have a fitted effect of over 50% in size
HP1b chromo inh: HP1-beta chromodomain-methylated histone interaction inhibition. P83916. AlphaScreen HP1-beta / biotin-H3K9me3 peptide binding. Potency, µM (titrated, usually from 114 µM), inactives show at the top dose activity change, negative = inhibition, actives largely listed as inhibitors. actives 0.56% (n = 390,000). AID 540317; note: potency is the fitted concentration of half-maximal effect; nearly all actives have a fitted effect of over 70% in size
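AlphaScreen: HP1-beta (50 nM) preformed 30 min with biotin-H3(1-18)K9me3 peptide (50 nM) in PBS pH 7.4, 0.01% Tween-20. Compound added for 30 min at RT, then streptavidin donor/nickel chelate acceptor beads (10 ug/mL) for 30 min.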
BAZ2B block: inhibitors of human BAZ2B bromodomain; Q9UIF8; AlphaScreen BAZ2B-H3K14Ac peptide displacement; Potency, µM (top dose mostly 114 µM), without a hit: top-dose activity change, negative = inhibition, most hits filed as inhibitors; actives 4.4% (n = 360,000); AID 504333; note: potency is the fitted concentration of half-maximal effect; % is set by controls: 0 for no effect and ±100 for the full control effect; nearly all actives have a fitted effect of over 60% in size
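AlphaScreen luminescence quantifies BAZ2B engagement of H3K14Ac peptide; the protein and biotinylated peptide are both at 50 nM final, buffer PBS pH 7.4 with 0.01% Tween-20, all steps at room temperature.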
ME-1 prolif: ME-1 cell growth inhibition. shares compounds with BAZ2B block. ME-1 cell proliferation, ATP luminescence, 48 h. Potency, µM (top dose mostly 56.1 µM), for the others: top-dose activity change, negative = inhibition, hits mostly inhibitors. actives 20% (n = 140)
The depositor's hits bear a star; ? = inconclusive; nt = no result given; ! = a repeat was not active; [ ] = dose if it differs, or a comment. Sampled rows, rich in hits. Any-hit rate of the full collection: about 11%. Calls come from the whole dose curve; as a rule, active = well fitted curve in the direction sought with a large enough effect; inconclusive = small, poorly fitted or top-dose-only effect, or another doubt; inactive = no such curve, though single readings can be large; an effect the other way counts as inactive or inconclusive.

SMILES | PLK1 PBD block | VDR inh | G9a block | JMJD2A Tudor inh | HP1b chromo inh | BAZ2B block | others
COc1ccc(CN2CCCC(C(=O)c3ccc(Cl)cc3)C2)c(OC)c1 (centres undefined) | 23.8µM* | ? | 21.6%[0.501 µM] | ? | -12.7% | -5.2%
CN(C)C(=O)Nc1ccc(-n2nc(C(C)(C)C)oc2=O)c(Cl)c1 | nt | -1.3% | nt | nt | nt | nt
C=CCc1c(C)[nH]c(=S)c(C#N)c1C | 23.8µM* | ? | 1.12µM* | 5.01µM* | 41.3% | -35.9%
COc1ccc(CNCCc2ccc(Cl)cc2Cl)cc1 | -5.7% | 0.4% | 25.3% | -2.1% | 21.9% | 8.9%
CC(C)CN1CC[C@@]2(CCCN(C(=O)Oc3ccccc3)C2)C1 | nt | ? | 5.7%[12.7 µM] | nt | nt | nt
CCCCC(=O)N/N=C/c1c(O)n(-c2cccc3ccccc23)c(=O)[nH]c1=O | 0.2% | 17.3% | 19.9% | 79.4µM* | 44.5% | 79.4µM*
Oc1cc2c(cc1CN1CCN(c3ccc(F)cc3)CC1)OCO2 | -24.5% | -1.5% | 8.91µM* | ? | -9.8% | ?
COc1ccc(CC2(CCc3ccccn3)C(=O)NC(=O)N(c3ccccc3C)C2=O)cc1OC (centres undefined) | -0.4% | -6.8% | 4.2%[12.7 µM] | -10.5% | 24.6% | -8.4%
COC(=O)C(C)Oc1ccc(Cc2ncc(C(F)(F)F)cc2Cl)cc1 (centres undefined) | -6.7% | -2.2% | 3.6%[2.33 µM] | 56.2% | 117.1% | 80.2%
CC(C)[C@@]1(NC(=O)[C@H]2CC3c4cccc5[nH]cc(c45)C[C@H]3N(C)C2)O[C@@]2(O)C3CCCN3C(=O)[C@@H](Cc3ccccc3)N2C1=O (some centres undefined) | nt | -0.7% | 12.6µM*! | nt | nt | nt | ME-1 prolif=?
NO | nt | -3.6% | 46.6%[12.7 µM] | nt | nt | nt
COC(=O)c1cc(Oc2ccc(Cl)cc2Cl)ccc1[N+](=O)[O-] | nt | 0.0% | nt | nt | nt | nt
Brc1cc2c(cc1CN1CCN(c3ccccc3)CC1)OCCO2 | -8.0% | -8.7% | ? | ? | -11.1%[57 µM] | ?
Cc1ccccc1N1CCN(Cc2ccc3c(c2)OCO3)CC1 | -7.9% | 2.4% | 7.94µM* | 5.62µM* | 3.5% | ?
Cc1oc(-c2cccc(Cl)c2)nc1CN1CCC(C(=O)NCCCN2CCN(c3ccc(F)cc3)CC2)CC1 | nt | -19.0% | ? | -27.6% | -0.8% | 22.4µM*
Oc1cccc[c]1[Hg][Cl] | nt | 5.01µM* | ? | nt | nt | nt
Cc1ccc(OCC(=O)N2CCN(Cc3ccc4c(c3)OCO4)CC2)cc1C | 1.7% | -5.1% | -8.0%[12.7 µM] | -15.5% | 16.4% | ?
Cn1c(N)c(Sc2ccccc2[N+](=O)[O-])c(=O)n(C)c1=O | -24.7% | 10.6% | 44.7µM* | -4.9% | 4.9% | -1.6%
Cc1cccc(C2=NCC(=O)N(CC(=O)NCc3ccco3)c3sc4c(c32)CCCC4)c1 | -10.6% | -15.2% | ? | 50.1µM* | -22.4% | 44.7µM*
FC(F)(F)c1ccccc1CN1CCN(Cc2ccccc2)CC1 | -5.1% | 15.0% | 3.16µM* | 3.98µM* | ? | 50.1µM*
Brc1nc(-c2ccccc2)nc(-c2ccccc2)c1Br | 2.4% | ? | nt | 13.4% | 57.5% | nt
O=C(O)c1ccc2c(c1)C1C(Cl)C(Sc3ccccc3[N+](=O)[O-])CC1C(c1cccc([N+](=O)[O-])c1)N2 (centres undefined) | 18.9µM* | 7.2% | 20µM* | -21.8%[11.4 µM] | 39.8µM* | 17.8µM*
COc1ccc(OC)c(CN2CCN(C(=O)Cc3ccccc3)CC2)c1 | -2.7% | ? | 5.01µM* | 17.8µM* | ? | ?
CCC(=O)Nc1ccccc1-c1nc2ccccc2n(C(CC)C(=O)Nc2cccc(Cl)c2)c1=O (centres undefined) | nt | 7.2% | ? | 1.7% | 29.3% | -3.5%
C[n+]1ccc(-c2ccncc2)cc1 | 2.0% | 5.6% | 15.8µM* | 39.8µM* | 23.6% | -3.7%
SMILES | PLK1 PBD block | VDR inh | G9a block | JMJD2A Tudor inh | HP1b chromo inh | BAZ2B block | others
CN1c2ccc([N+](=O)[O-])cc2CC2(C(=O)NC(=O)N(c3ccccc3)C2=O)C1c1ccccc1 (centres undefined) | -4.4% | -16.7% | -10.3%[59 µM] | -35.3% | -8.0% | -36.1%
CC1(C)CC(=O)C2=C(C1)OC(N)=C([N+](=O)[O-])C2c1ccc(C#N)s1 (centres undefined) | ? | 0.8% | -9.0%[12.7 µM] | -14.7% | 10.5% | ?
O=C(NCCc1ccc(Cl)cc1)C(=O)NCC(c1cccs1)S(=O)(=O)c1cccs1 (centres undefined) | nt | 8.9% | 0.7%[59 µM] | -4.9% | 52.8% | 1.1%
Cn1cccc1/C=C1/C(=O)NC(=O)N(Cc2ccccc2)C1=O | ? | ? | ? | -33.8% | 9.6% | 44.7µM*
COc1ccc(OCC(=O)N2CCN(C/C=C/c3ccccc3)CC2)cc1 | -3.0% | -15.3% | 3.9% | -29.2% | 41.9% | -26.9%
O=[N+]([O-])c1ccc(N2CCCCCC2)c2nonc12 | -17.1% | 0.5% | -2.0% | -16.4% | 11.4% | ?
NCCCC[C@H](NC(=O)[C@H](Cc1ccccc1)NC(=O)[C@H](CCCN=C(N)N)NC(=O)[C@@H](N)Cc1ccc(O)cc1)C(N)=O | nt | 10.7% | 21.8%[59 µM] | nt | nt | nt
O=c1[nH]c(=S)[nH]c(O)c1N=Nc1cccc(S(=O)(=O)N2CCOCC2)c1 | -19.1% | -7.9% | 50.1µM* | -13.3% | 20.5% | -22.5%
O=c1cc(-c2ccc(O)c(O)c2)oc2cc(O)cc(O)c12 | -6.5% | -24.5% | 10µM* | 44.7µM* | -15.3% | 79.4µM*
CC(C)c1cc2c(c(O)c1O)[C@]1(C(=O)O)CCCC(C)(C)C1CC2 (some centres undefined) | nt | 44.7µM* | -38.2%[2.33 µM] | nt | nt | nt

Bioassay records: PubChem, National Center for Advancing Translational Sciences (NCATS)
